Assay results taken from the supplement of paper PMC4371806.
Whole data set: some 2,300 compounds, median “plate-normalized OD600 growth (mean of duplicates)” near 0.29, cut for the lowest 2% near 0.22. Many of the other results were omitted from the sample, so the lowest values are more common in it than they were.

Tested on: Escherichia coli BW25113
Experiment: plate-normalized OD600 growth (mean of duplicates) (OD600 (normalized)); higher = more growth (less inhibition)
Conditions: 10 µM
Protocol: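 E. coli BW25113 in LB (100 µl, 96-well, no shaking) was exposed to 10 µM of each compound from a ~30,000-member library and grown at 37°C for 24 h or 15°C for 48 h, in duplicate. Growth was read as OD600 and the duplicate ODs were normalized across screening plates to correct plate-to-plate variation. Hits were >3σ below the mean OD600 at 15°C and <2σ below the mean at 37°C.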

SMILES | plate-normalized OD600 growth (temperature: 15°C, 48 h) | plate-normalized OD600 growth (temperature: 37°C, 24 h)
CC(C)CSc1ncnc2scc(-c3ccccc3)c12 | 0.235 | 0.631
COc1ccc(Nc2nc(Cl)nc(NCCC3=CCCCC3)n2)cc1 | 0.257 | 0.602
NC1=Nc2nc(Nc3ccccc3)sc2/C(=C/c2ccc(O)cc2)N1 | 0.248 | 0.628
CC1COCCN1c1cc(N2CCCCC2C(F)(F)F)[nH]c(=O)c1 (centres undefined) | 0.265 | 0.635
CCN1CCN(CCC(=O)Nc2ccccc2)CC1 | 0.228 | 0.624
CC(C(=O)O)C(=O)c1cc(Cl)c(Cl)cc1Cl (centres undefined) | 0.215 | 0.63
O=C(Nc1nc(-c2ccccc2)cs1)C1CC(O)CN1C(=O)Oc1ccccc1 (centres undefined) | 0.263 | 0.648
COc1ccc(C2SCC(=O)N2CCN2CCCCC2)cc1 (centres undefined) | 0.238 | 0.618
CCOC(=O)COc1nc(-c2ccccc2)cc(-c2ccccc2)c1C#N | 0.251 | 0.629
CC(=O)Nc1ccc(NC(=O)CSc2nnc(NS(C)(=O)=O)s2)cc1 | 0.252 | 0.63
CCOc1ccc(-c2[nH]nc3c2C2(C(=O)Nc4ccc(C)c(Br)c42)C(C#N)=C(N)O3)cc1 (centres undefined) | 0.245 | 0.6
Cc1cc(C(O)(C(F)(F)F)C(F)(F)F)cc(C)c1O | 0.249 | 0.618
NC(N)=NS(=O)(=O)c1ccc(NC(=O)C2CCCCC2)cc1 | 0.256 | 0.628
O=C(O)c1cccc(S(=O)(=O)Nc2ccc(Cl)cc2)c1 | 0.257 | 0.625
COc1cc(S(=O)(=O)N2CCN(c3c(C)cccc3C)CC2)c(OC)cc1Cl | 0.253 | 0.617
C=CCn1c(CSc2ccccc2[N+](=O)[O-])n[nH]c1=S | 0.26 | 0.606
COc1ccc2[nH]c(C)c(CCNS(=O)(=O)c3cc(Cl)ccc3Cl)c2c1 | 0.249 | 0.606
C/C(=N/NC(=O)COc1cccc(Cl)c1)c1ccc(Cl)cc1 | 0.248 | 0.631
Cc1ccc2nc(Cl)c(C=Nc3ccccn3)cc2c1 | 0.226 | 0.611
CC(C)(C)OC(=O)NC(Cc1ccc(OCc2ccccc2)cc1)C(=O)O (centres undefined) | 0.26 | 0.615
Nc1nc(=Nc2ccccc2)n2c(n1)sc1ccccc12 | 0.243 | 0.61
Cc1cc(C=Nc2ccc(Cl)c(O)c2)c(C)n1-c1ccc(Cl)cc1 | 0.248 | 0.605
Cc1nnn(-c2nonc2N)c1C(=O)NNC(=O)c1ccc(Cl)c(Cl)c1 | 0.243 | 0.606
Cc1ccc2c(c1)N(CCO)C(C)(C)CC2C (centres undefined) | 0.211 | 0.651
C/C(=N/O)c1ccc2c(c1)C(C)(C)CCC2(C)C | 0.256 | 0.629

SMILES | plate-normalized OD600 growth (temperature: 15°C, 48 h) | plate-normalized OD600 growth (temperature: 37°C, 24 h)
CC(=O)C1=C(Nc2ccc(C)cc2)CC(C)(O)C(C(C)=O)C1c1ccc(F)cc1 (centres undefined) | 0.208 | 0.598
Nc1c(C(=O)c2ccc(Br)cc2)sc2nc(-c3ccccc3)cc(-c3ccccc3)c12 | 0.256 | 0.621
COc1ccc(CNCC2COc3ccccc3O2)cc1OC (centres undefined) | 0.26 | 0.638
CC1(O)N(CCN)C(=O)OC12CCCCC2 (centres undefined) | 0.269 | 0.626
CCc1ccc(NC(=O)CSc2nnc3n(N)cnn23)cc1 | 0.238 | 0.609
Cc1cccc(-n2c(C)cc(C=Nc3ccc(Cl)cc3O)c2C)c1 | 0.249 | 0.613
O=C(c1ccco1)N1CCC(c2ccccc2)C1 (centres undefined) | 0.201 | 0.642
CCOc1ccc(NC(=O)CC2S/C(=N\N=C\c3ccc(C)s3)NC2=O)cc1 (centres undefined) | 0.222 | 0.624
CCC/C=N/NC(=O)c1ccc(N2CCCC2=O)cc1 | 0.26 | 0.647
O=c1[nH]c(-c2cn[nH]c2-c2ccc(F)cc2)nc2sc3c(c12)CCCC3 | 0.237 | 0.637
CCN(CC)C(=O)NC(=O)c1c(C)cc(Cl)nc1Cl | 0.243 | 0.63
Nc1ccccc1C(=O)Nc1cc(C(=O)O)cc(C(=O)O)c1 | 0.232 | 0.625
Cc1c(NC(=O)c2ccc(N)cc2)c(=O)n(-c2ccccc2)n1C | 0.248 | 0.629
CCCCOc1cccc(NC(=O)CCSc2nccn2C)c1 | 0.25 | 0.643
N#C/C(=C\c1ccccc1Cl)c1nc2ccccc2[nH]1 | 0.26 | 0.624
CC(C)CC(=O)N(NC(=O)c1ccccc1)c1ccccc1 | 0.22 | 0.615
Cc1cccc(C2(c3cccc(C)c3)CC2C(=O)Nc2ccc(C#N)cc2)c1 (centres undefined) | 0.232 | 0.597
COc1ccc(/C=N/Nc2nnnn2-c2cccc3ccccc23)cc1OC | 0.253 | 0.627
N#CCC(=O)N(Cc1ccccc1F)C(=O)NC1CCCCC1 | 0.263 | 0.647
C/C(=N/OC(=O)c1ccc(Cl)cc1)c1ccc(F)cc1 | 0.236 | 0.601
O=C(NCc1csc(-c2cccs2)n1)C1=Cc2ccccc2OC1 | 0.243 | 0.593
C=CCn1c(C(O)c2ccccc2)n[nH]c1=S (centres undefined) | 0.247 | 0.613
CSc1nc2sc(C)c(C)c2c(=O)n1-c1ccccc1 | 0.219 | 0.653
Clc1cccc(CN2CCN(Cc3ccco3)CC2)c1 | 0.237 | 0.636
CC1(C)OC(=O)N(CCCCCCN2C(=O)OC(C)(C)C2(C)O)C1(C)O (centres undefined) | 0.197 | 0.652

SMILES | plate-normalized OD600 growth (temperature: 15°C, 48 h) | plate-normalized OD600 growth (temperature: 37°C, 24 h)
COc1ccc(C(=O)[C@@H]2[C@@H](c3cccs3)C(C#N)(C#N)[C@H]3C=Cc4ccccc4N23)cc1 | 0.251 | 0.63
Cc1cc(/C=N/NC(=O)c2cc3ccccc3o2)c(C)n1-c1ccc(C23CC4CC(CC(C4)C2)C3)cc1 | 0.244 | 0.607
O=C(N/N=C/c1ccc(OC(=O)c2cccc(F)c2)cc1)C1=NNC(c2ccccc2)(c2ccccc2)C1 | 0.267 | 0.624
CC(C)(C)OC(=O)NC1CCN(C(=O)c2ccc(Cl)cc2Cl)CC1 | 0.244 | 0.629
Clc1cccc(Cl)c1/C=N/Nc1nncc(-c2ccccc2)n1 | 0.186 | 0.641
CC(C)c1ncc(C(O)c2cccc3ccccc23)n1C (centres undefined) | 0.249 | 0.63
CCN(CC)c1ccc(C2C(C(=O)OC3CCCCC3)=C(C)NC3=C2C(=O)CC(c2ccc(Cl)cc2)C3)cc1 (centres undefined) | 0.238 | 0.614
c1ccc(-c2cc3c(nn2)CCc2nonc2-3)cc1 | 0.27 | 0.648
Cc1sc(NC(=O)c2cc3ccccc3oc2=O)nc1-c1ccc(-c2ccccc2)cc1 | 0.253 | 0.625
O=C(O)c1cccc(N=Cc2ccc(OCc3ccc(F)cc3)cc2)c1 | 0.225 | 0.684
N/C(=N\OC(=O)c1ccno1)c1ccc(C(F)(F)F)cc1 | 0.253 | 0.612
COc1cc(Cl)c(Cl)cc1Cl | 0.251 | 0.604
O=c1[nH]c2cccnc2[nH]c1=O | 0.233 | 0.617
Cc1ccc(C2=Nc3ccccc3N=C(C(Cl)Cl)C2)cc1 | 0.25 | 0.629
C=CCn1c(Sc2ncc([N+](=O)[O-])s2)n[nH]c1=O | 0.181 | 0.588
CCOC(=O)c1cnn(-c2ccc(NS(=O)(=O)c3ccc(Cl)cc3)cc2)c1C(F)(F)F | 0.233 | 0.609
COc1cc2c(cc1OC)C(C)N(S(=O)(=O)c1cn(C)c(C)n1)CC2 (centres undefined) | 0.245 | 0.611
CCOc1cc(/C=N/n2cnc3sc4c(c3c2=O)CCCC4)cc(Br)c1OCc1ccc(Cl)cc1 | 0.245 | 0.619
O=C1/C(=C\c2ccc(Cl)cc2Cl)N=C(c2ccccc2)N1C1CC1 | 0.241 | 0.577
O=C(O)c1oc(C(=O)O)c(OCc2ccccc2)c1OCc1ccccc1 | 0.263 | 0.637
COc1cc(C=NCc2ccco2)ccc1O | 0.242 | 0.622
CCOc1ccc(C(C)(C)C(=O)Nc2ccc(C(=O)/C=C/c3ccco3)cc2)cc1 | 0.266 | 0.639
CCOC(=O)c1c(N)oc2c(-c3ccc(C)c(Cl)c3)c3c(C(=O)OCC)c(N)oc3cc12 | 0.218 | 0.622
COc1cc(NC(=O)CCN2CCC(C)CC2)cc(OC)c1 | 0.217 | 0.647
N#Cc1cc(I)c(C#N)c(I)c1 | 0.198 | 0.616

SMILES | plate-normalized OD600 growth (temperature: 15°C, 48 h) | plate-normalized OD600 growth (temperature: 37°C, 24 h)
CCC(=O)Nc1nc2ccc(C)cc2s1 | 0.246 | 0.603
COC(=O)CSc1nc(N)cc(=O)[nH]1 | 0.247 | 0.605
O=C(CSc1nc2ccccc2s1)Nc1cccn2cc(-c3ccccc3)nc12 | 0.263 | 0.614
O=C1/C(=C\c2ccccc2)N=C(c2ccccc2)N1CNc1nccs1 | 0.254 | 0.585
N#CC(C(=O)Nc1cccc(C(F)(F)F)c1)C(=S)Nc1ccccc1Cl (centres undefined) | 0.254 | 0.644
Cc1ccc(N2CC(=O)N(/N=C/c3ccc(F)cc3)C2=S)cc1 | 0.232 | 0.63
COc1ccc(Nc2nc(N/N=C/c3ccc(-c4cccc(C(=O)O)c4)o3)nc(Nc3ccccc3)n2)cc1 | 0.226 | 0.634
O=C1c2cccc3c(SCCO)ccc(c23)C(=O)N1CCc1ccccn1 | 0.265 | 0.634
CN1N=C(SCc2ccc(Cl)cc2Cl)Sc2c1cnn(C)c2=O | 0.25 | 0.591
Cc1nn(CC(=O)NNC(=O)COc2ccc(Cl)cc2Cl)c(C)c1Br | 0.235 | 0.607
O=C(NNC(=O)c1ccccc1OCc1ccccc1)c1ccc(Cl)c(Cl)c1 | 0.216 | 0.606
Cc1cc(O)c(C)c(O)c1/C=N/NC(=O)CNC(=O)c1ccco1 | 0.245 | 0.61
Cc1oc(CC(C)C)cc1C(=O)Nc1cccc(C(=O)O)c1 | 0.255 | 0.643
Cc1ccccc1COC(=O)c1ccc(-c2nnn(Cc3ccccc3C)n2)cc1 | 0.244 | 0.611
O=C1NC(=O)c2cc(-c3ccc([N+](=O)[O-])cc3)ccc21 | 0.241 | 0.631
O=C(Nc1ccc(F)c(Cl)c1)c1ccc(N2C(=O)/C(=C/c3ccccc3)N=C2c2ccccc2)cc1 | 0.238 | 0.653
O=C1C=C(Cl)CC(c2ccc(C(F)(F)F)cc2)C1 (centres undefined) | 0.243 | 0.607
Cc1cc(N2CCCC2)ccc1/C=N/n1cnnc1 | 0.259 | 0.687
CC(=O)N(CC(=O)Nc1ccc(C)cc1)c1ccccc1 | 0.214 | 0.646
CC(C)(C)S(=O)(=O)/C(C#N)=C/N1CCCCC1 | 0.267 | 0.62
COc1ccc(S(=O)(=O)N(Cc2ccccc2)c2ccccc2C(=O)N/N=C(\C)c2ccccc2O)cc1 | 0.259 | 0.618
Cc1ccc(N=Cc2ccc(Sc3nc4ccccc4s3)o2)cc1 | 0.245 | 0.625
